Screening results as filed in PubChem.
LmPK inhibitor = qHTS Assay for Inhibitors of Leishmania Mexicana Pyruvate Kinase (LmPK). Q27686. Potency, µM (top dose mostly 57.5 µM), inactives show at the highest dose activity change, negative = inhibition, hits mostly inhibitors. purified LmPK, Kinase-Glo ATP luminescence, 1 h. 290,000 tested, 0.37% active. AID 1721, 2009; further: potency means the concentration at half of the fitted maximal effect; on the % scale 0 is the no-effect control and ±100 the full control effect
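qHTS format; LmPK 0.1 nM; substrates PEP 0.5 mM and ADP 0.1 mM. One-hour room-temperature incubation, then coupled luciferase luminescence; 0.5 nM enzyme wells mark activation.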
Shiga toxin inh = A qHTS for Small Molecule Inhibitors of Shiga Toxin. Vero cells, Shiga toxin protein synthesis inhibition reporter. 290,000 tested, 9.2% active. inhibition, % at 38.7 µM; in the data active means inhibition mostly above about 28%, no sharp cut-off; inactive means mostly below about 43%; further: 0% is about no effect
FBPA Giardia inh = qHTS Assay for Inhibitors of Fructose-1,6-bisphosphate Aldolase from Giardia Lamblia; A8B2U2; purified Giardia FBPA; Potency, µM (series often up to 59.6 µM), for inactives: at the top dose activity, negative = inhibition, usual class: inhibitors; 290,000 tested, 0.71% active; AID 2451, 2010; further: potency means the concentration at half of the fitted maximal effect; on the % scale 0 is the no-effect control and ±100 the full control effect; nearly all actives have a fitted effect of over 55% in size
Target sequence (A8B2U2 whole entry, looked up): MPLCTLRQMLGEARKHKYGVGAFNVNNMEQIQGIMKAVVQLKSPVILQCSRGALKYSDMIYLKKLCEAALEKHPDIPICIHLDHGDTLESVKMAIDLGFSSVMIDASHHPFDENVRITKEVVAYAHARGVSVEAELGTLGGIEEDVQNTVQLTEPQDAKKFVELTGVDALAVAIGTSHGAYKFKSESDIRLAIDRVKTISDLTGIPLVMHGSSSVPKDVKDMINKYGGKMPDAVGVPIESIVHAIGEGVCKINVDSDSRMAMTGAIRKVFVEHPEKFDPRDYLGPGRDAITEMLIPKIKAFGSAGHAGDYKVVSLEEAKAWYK
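40 nM FBPA preincubated 10 min at RT with compound (up to 57.5 uM final), then substrate plus GAPDH/TPI/NAD/arsenate coupling and diaphorase/resazurin added. Fluorescence read after 20 min at RT, 525/598 nm.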
RE007 growth inh = qHTS Assay for Inhibitors of the HIV-1 protein Vpr; S. pombe RE007 Vpr strain, BacTiter-Glo ATP luminescence, 24 h; Potency, µM (top dose mostly 92.2 µM), for inactives: at the highest dose activity change, negative = less growth, hits mostly inhibitors; 360,000 tested, 0.21% active; AID 651644, 2012; active means well fitted falling curve with a large enough effect; inconclusive means small, poorly fitted or top-dose-only effect; inactive means no such curve, though single readings can be large or run the other way; further: potency means the concentration at half of the fitted maximal effect; on the % scale 0 is the no-effect control and ±100 the full control effect; nearly all actives have a fitted effect of over 50% in size
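Fission yeast strain RE007, carrying one chromosomally integrated HIV-1 vpr copy, was seeded at OD 0.01 in PMG+AL medium with 23 nL pinned compound. After 24 h at 30 °C and 99% humidity, viability was read by BacTiter-Glo luminescence.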
TbPYK inhibitor = qHTS of Trypanosoma Brucei Inhibitors | 410,000 tested, 0.12% active | Potency, µM (highest dose often 76.8 µM), inactives show at the top dose activity, negative = inhibition, hits mostly inhibitors | TbPYK enzyme, Kinase-Glo Plus ATP luminescence, 45 min; further: potency means the concentration at half of the fitted maximal effect; on the % scale 0 is the no-effect control and ±100 the full control effect; nearly all actives have a fitted effect of over 50% in size
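Glycolytic pyruvate kinase of T. brucei was incubated with substrate, test compound and 130 uM ADP for 45 minutes at room temperature. Luminescent Kinase-Glo Plus signal was measured after 10 minutes.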
Cycloheximide cs = Cycloheximide Counterscreen for Small Molecule Inhibitors of Shiga Toxin; cell reporter, cycloheximide protein synthesis inhibition counterscreen; max response, %; 300,000 tested, 12% active; in the data active means max response mostly above about 13%, no sharp cut-off; inactive means mostly below about 14%; further: read at 38.3 µM for the half of the compounds with a filed dose; 0% is about no effect
* = called active by the depositor; ? = inconclusive; . = no result given; + = active, no number; [ ] = remark or other dose. Shown is part of a subset that was picked to be rich in hits. Unless noted, the call rests on the fitted dose curve; in most records, active means well fitted curve in the direction sought with a large enough effect; inconclusive means small, poorly fitted or top-dose-only effect, or another doubt; inactive means no such curve, though single readings can be large; an effect the other way counts as inactive or inconclusive.

SMILES	LmPK inhibitor	Shiga toxin inh	FBPA Giardia inh	RE007 growth inh	TbPYK inhibitor	Cycloheximide cs
CC(=O)Nc1ccc(S(=O)(=O)Nc2ccc([N+](=O)[O-])cc2)cc1	.	.	27.8%	.	0.1%	.
O=C1c2[nH]nc(-c3ccccc3O)c2C(c2cccc(Br)c2)N1Cc1ccncc1 (configuration not stated)	.	.	.	.	1.3%	.
COc1ccccc1CNc1cc(-c2ccccc2)nc2nncn12	.	.	.	.	0.2%	.
CCOC(=O)N1CCN(C(=O)Cc2ccccc2OC)CC1	-0.4%	-2.9	-0.4%	2.6%	-3.4%	-1.9
Cc1ccc2c(c1)C(=NC1CCCCC1)c1cc3ccccc3nc1-2	-5.3%	40.6*	10.8%	-25.1%	-6.2%	51.4*
CC(C)N(Cc1cc2ccccc2[nH]c1=O)C(=O)c1cccnc1	1.3%	-12.9	-0.1%	-3.7%	3.8%	2.5
COc1cccc(CNc2nc3nc(C)c(Cl)c(C)n3n2)c1	-3.4%	47.6*	0.1%	-17.6%	-12.1%	34.7*
Cc1ccc(C)c(/C=N/n2cc(-c3ccccc3)[nH]c2=S)c1	2.1%	32.9	1.9%	-4.2%	-21.8%	3.1
O=S(=O)(c1ccccc1)c1nnn2c1nc(NCc1cccs1)c1sccc12	.	.	.	.	-7.3%	.
O=C(COc1cc2oc(=O)c3c(c2cc1Cl)CCC3)Nc1ccccn1	0.8%	-2.9	7.2%	-3.8%	5.7%	2.3
COc1cccc(C(=O)N/N=C(\CC(C)C)c2ccccc2)c1	6.0%	55.1*	-0.4%	7.2%	0.5%	21.7*
CC(=O)NC(CC(=O)N1CCN(C(C)=O)CC1)c1ccccc1 (configuration not stated)	-0.6%	-20.2	.	-6.1%	-15.0%	6.4
COc1ccccc1C1C=C(c2ccccc2)Nc2nnnn21 (configuration not stated)	4.1%	165.0*	-8.8%	-10.0%	-6.8%	16.6
COc1cccc(C(=O)Nc2ccc(C(=O)O)cc2)c1	?	21.5	7.9%	-0.9%	-27.9%	-1.1
CCOC(=O)c1sc2cccc(F)c2c1N	1.9%	25.1*	1.7%	-13.4%	3.9%	25.3*
CCOC(=O)Cc1csc(NC(=O)/C=C/c2ccc(Cl)cc2)n1	0.7%	59.3*	3.9%	5.3%	-0.5%	23.3*
O=C1[C@@H]2[C@H](C(=O)N1CC(O)COCc1ccccc1)C1C=C[C@H]2C1 (some centres not stated)	.	.	.	3.8%	0.3%	.
Cc1ccc(S(=O)(=O)Nc2ccc(Br)cc2C(NCC(=O)O)c2ccccc2)cc1 (configuration not stated)	10.0%	15.6	18.6%	7.2%	-0.5%	2.5
Cc1ccc(S(=O)(=O)N(C)C[C@H]2OCCCC[C@@H](C)Oc3ccc(N(C)C)cc3C(=O)N([C@H](C)CO)C[C@@H]2C)cc1	.	.	.	2.8%	7.94µM*	.
COc1ccc(/C=N/NC(=O)c2cc(-c3ccccc3)nc3ccccc23)c(OC)c1	-6.6%	40.4	-15.9%	-6.3%	-7.9%	17.6*
COc1ccc(OCC(=O)NNc2nc3ccccc3s2)cc1	-1.9%	76.5*	0.1%	5.9%	-6.7%	43.6*
Cc1cccc(NC(=O)c2cnc3scc(C)n3c2=O)c1	1.3%	26.2*	10.2%	-16.0%	0.3%	19.3*
COC(=O)CNC(=O)COC(=O)/C=C/c1cccs1	1.8%	32.5	1.4%	23.9%	-1.5%	1.2
CCCC(=O)N1CCN(c2ccc(NC(=O)c3sc4ccccc4c3Cl)cc2)CC1	3.5%	14.7	0.5%	-4.7%	-1.5%	-1.3
COCCN=C1NN=C(c2ccc(C)c([N+](=O)[O-])c2)CS1	-3.4%	63.1*	-12.3%	-4.9%	?	46.7*
SMILES	LmPK inhibitor	Shiga toxin inh	FBPA Giardia inh	RE007 growth inh	TbPYK inhibitor	Cycloheximide cs
CCN(CC)C(=O)CC(c1ccc(OC)cc1)c1c(OC)cc(OC)c2c(-c3ccccc3)cc(=O)oc12 (configuration not stated)	.	-1.9	0.6%	.	.	6.6
CCn1nc(C)c(/C=N/NC(=S)Nc2ccc(Cl)cc2Cl)c1C	6.6%	+	-3.5%	-9.0%	-5.6%	11.0
c1ccc(-c2ccc(-c3nc(-c4cccnc4)no3)cc2)cc1	7.6%	35.4	1.4%	5.6%	-5.4%	33.4*
COc1ccc(C2=Nn3c(nnc3-c3ccc(OC)cc3OC)SC2)cc1	.	-5.1	1.3%	.	.	-4.0
O=C(Nc1ccccc1C(=O)Nc1nccs1)c1ccccc1	.	.	.	-1.1%	-3.4%	.
Fc1ccc(Nc2nc(SCc3cccc(F)c3)nc3ccccc23)cc1	.	.	.	.	-2.2%	.
Cc1ccccc1C(=O)Nc1ccc(Br)cn1	?	90.5*	-4.2%	0.0%	6.9%	49.1*
CCCC[C@]12Cc3ccccc3C(O1)c1c(cc(-c3ccccc3)oc1=O)O2	-7.0%[11.5 µM]	+	2µM*	.	.	12.6
CN1CCN(c2ccc(NC(=O)CSc3ccccc3)cc2F)CC1	-4.5%	61.5*	3.4%	-4.3%	7.7%	49.5*
Cc1cccc(/N=C/c2sc3ccccc3c2O)n1	?	39.1*	-7.5%	-5.0%	-15.8%	43.6*
CCn1cc2nc(SCC(=O)Nc3cc(OC)cc(OC)c3)n(Cc3ccc(Cl)cc3)c(=O)c2n1	.	.	.	.	5.0%	.
C=CCc1cccc(/C=C/c2cc(=O)c3ccccc3[nH]2)c1O	-0.9%	65.3*	-15.9%	4.2%	-3.5%	25.3*
COc1ccc(Cn2c(=S)[nH]c3cc(OC)c(OC)cc3c2=O)cc1	5.4%	49.8	4.2%	10.4%	-0.7%	31.2*
CC1=C(C(=O)Nc2ccccc2)C(c2ccccn2)n2nc(SCc3ccccc3Cl)nc2N1 (configuration not stated)	.	.	.	.	2.4%	.
CCc1sc(C(=O)Nc2ccc(F)cc2C)cc1C	2.9%	74.1*	-2.5%	11.4%	-8.9%	15.3*
CCCCN(Cc1ccccc1)S(=O)(=O)c1ccc2c(c1)CC(C)N2C(=O)CC (configuration not stated)	.	.	.	.	-7.2%	.
O=C(CSc1nnc(-c2ccc(Cl)cc2)o1)c1ccc([N+](=O)[O-])cc1	.	.	.	.	4.1%	.
CCOc1ccccc1NC(=O)C1CCC(=O)N1S(=O)(=O)c1ccc(C)cc1 (configuration not stated)	-5.3%	-4.3	.	5.6%	2.3%	0.2
